# Laboratory results reported in PubChem BioAssay.
# Target: NADPH oxidase 5 (Homo sapiens) (UniProt Q96PH1)
# Assay: NOX5-dependent H2O2 signal modulators, primary screen, NOX inhibitor project, cell-based, HEK293-NOX5, Amplex Red fluorescence (AID 1161)
# Settings: HEK293-NOX5, ionomycin, 45 min, higher = more signal
# Chain of NADPH oxidase 5 (Homo sapiens) (Q96PH1 whole entry, looked up): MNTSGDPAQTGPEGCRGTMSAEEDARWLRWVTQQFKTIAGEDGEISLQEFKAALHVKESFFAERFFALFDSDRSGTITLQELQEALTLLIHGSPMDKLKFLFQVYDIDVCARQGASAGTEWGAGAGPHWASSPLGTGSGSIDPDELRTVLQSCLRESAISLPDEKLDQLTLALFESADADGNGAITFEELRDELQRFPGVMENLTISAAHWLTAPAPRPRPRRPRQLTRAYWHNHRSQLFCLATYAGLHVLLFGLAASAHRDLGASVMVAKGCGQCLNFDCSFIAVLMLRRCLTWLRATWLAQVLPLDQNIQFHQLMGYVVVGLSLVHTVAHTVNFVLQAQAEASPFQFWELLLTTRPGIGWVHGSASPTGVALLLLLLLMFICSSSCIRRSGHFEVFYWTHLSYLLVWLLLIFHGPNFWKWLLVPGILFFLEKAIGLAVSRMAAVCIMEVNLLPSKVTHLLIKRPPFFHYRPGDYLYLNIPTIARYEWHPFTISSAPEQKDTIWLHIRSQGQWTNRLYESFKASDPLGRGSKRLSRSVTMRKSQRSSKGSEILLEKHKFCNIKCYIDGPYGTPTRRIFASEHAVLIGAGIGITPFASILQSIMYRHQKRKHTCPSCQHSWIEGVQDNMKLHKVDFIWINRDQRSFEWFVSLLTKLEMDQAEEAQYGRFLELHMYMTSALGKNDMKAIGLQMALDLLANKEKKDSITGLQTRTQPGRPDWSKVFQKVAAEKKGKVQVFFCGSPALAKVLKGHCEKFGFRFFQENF
row,SMILES,z-score
1,COC(=O)c1c2oc(c1C(=O)OC)C(=O)N[C@H](Cc1ccccc1)Cn1nncc1C1(CCCCC1)NC(=O)N[C@H](CO)CC2,-3.47
2,CCOC1=C2C(c3ccc(C)cc3)N(S(=O)(=O)c3ccc(C)cc3)CC2n2c(=O)n(-c3ccccc3)c(=O)n2C1 (stereo not given),0.536
3,C[C@H]1C2[C@H](Cc3ccccc3)NC(=O)[C@]23C(=O)N[C@H](Cc2ccccc2)C(=O)N[C@H](Cc2ccccc2)C(=O)NC/C=C/CCC/C=C/C3[C@@H]2O[C@]12C (stereo not given in full),0.875
4,Cc1ccc(S[C@]2(C(=O)NCCCN(C)C)CC(=O)N(C(C)C)[C@@H]2c2ccc(CO)cc2I)cc1,2.17
5,O=C1O[C@@H](c2ccccc2)[C@@H](c2ccccc2)N2[C@@H](c3ccc(O)cc3)[C@]3(C(=O)Nc4ccccc43)[C@@H](C(=O)N3CCCCCCC3)[C@H]12,1.57
6,COc1ccc(C#Cc2ccc3c(c2)[C@]2(C(=O)N3)[C@H](C(=O)N3CCN(c4ncccn4)CC3)[C@H]3C(=O)O[C@H](c4ccccc4)[C@H](c4ccccc4)N3[C@@H]2c2ccc(O)cc2)cc1,-0.146
7,COCCCNC(=O)[C@@]1(C)c2ccccc2C(=O)N(Cc2ccccc2)[C@H]1c1ccc(CO)cc1,-2.66
8,C=CCC(OC(C)=O)[C@@H]1[C@@H](N(Cc2cc3ccccc3o2)C(=O)c2cccc3ccccc23)c2cc(OCCCO)ccc2N1C(=O)Cc1ccc(OC)cc1 (stereo not given in full),-1.57
9,CC1CC/C=C\[C@H]2OC34C=CCN(c5ccc6ccccc6c5)C(=O)[C@H]3N(CCCCCO)C(=O)[C@@H]4C2C(=O)O1 (stereo not given in full),1.7
10,CN(C)CCCC[C@@H]1NC(=O)[C@@H]2C[C@H](C(=O)NCCCCCN)[C@H](c3ccc(O)cc3)N2C1=O,0.701
11,CC(=O)n1cc(C(O)C2C=CC3C(=O)N(c4ccccc4)C(=O)C3N2Nc2ccc(C#N)cc2)c2ccccc21 (stereo not given),-3.01
12,COc1cc(NN2C(C(O)c3ccccc3)C=CC3C(=O)N(c4ccccc4)C(=O)C32)cc(OC)c1OC (stereo not given),-7.16
13,C/C=C/[C@H](CCn1cc([C@H](O)c2ccccc2)nn1)[Si](C)(C)c1ccc(OC)cc1,-2.11
14,C=C(C(=O)CC[C@@H](OC(=O)c1cccnc1)c1ccc(CO)o1)C(C)C,0.337
15,C=CCC(OC(C)=O)[C@@H]1[C@@H](N(Cc2cc3ccccc3o2)C(=O)c2cccc3ccccc23)c2cc(OCCCO)ccc2N1C(=O)Cc1ccc2ccccc2c1 (stereo not given in full),-2.19
16,Cc1ccccc1/C=C/C=O,0.45
17,[N-]=[N+]=NCc1ccccc1C[C@]1(C(=O)NCc2ccccc2)COC(c2ccc(OCCCO)cc2)=N1,-1.81
18,COCCOC(=O)N1C(=O)[C@@]2(c3cc(C#CC4=CCCCC4)ccc31)[C@H](C(=O)N1CCN(c3ncccn3)CC1)[C@H]1C(=O)O[C@H](c3ccccc3)[C@H](c3ccccc3)N1[C@@H]2c1ccc(OCCO)cc1,0.934

row,SMILES,z-score
1,COC(=O)C(CC#Cc1ccc2c(c1)[C@]1(C(=O)N2)[C@H](C(=O)N2CCCCCCC2)[C@H]2C(=O)O[C@H](c3ccccc3)[C@H](c3ccccc3)N2[C@@H]1c1ccccc1OCCO)C(=O)OC,1.22
2,NC(=O)[C@]1(Cc2ccccc2)N=C(c2ccc(OCCCO)cc2)O[C@@H]1c1ccccc1,0.575
3,CCCCN1CC=CC23O[C@@H]4C=CCCOC(=O)C4[C@H]2C(=O)N(CCCO)[C@@H]3C1=O (stereo not given in full),-1.34
4,C=CC[C@@]1(C(=O)OC)N=C(c2ccc(OCCCO)cc2)O[C@@H]1c1ccccc1CN=[N+]=[N-],-3.1
5,C=CC[C@@]1(C(N)=O)N=C(c2ccc(OCCCO)cc2)O[C@@H]1c1ccccc1N=[N+]=[N-],-1.76
6,Cc1ccc(N2C(=O)c3ccccc3[C@@H](C(=O)NCC(C)C)[C@@H]2c2ccc(CO)cc2)nc1,0.84
7,CN1C(=O)C2C=CC(C(O)c3ccc(Br)cc3)N(Nc3ccccc3)C2C1=O (stereo not given),-2.23
8,CCCC[C@@H]1C[C@H]1[C@@H](NC(=O)c1ccccc1)c1ccccc1,1.98
9,CN(C)CCCCCCNC(=O)[C@@H]1C[C@@H]2C(=O)NCC(=O)N2[C@@H]1c1cccc(OCCO)c1,0.6
10,COC(=O)c1c(CC[C@@H](CO)NC(=O)Nc2ncn[nH]2)oc(C(=O)Cc2ccccc2)c1C(=O)OC,-0.53
11,COC(=O)[C@@]1(Cc2ccc(F)cc2)[C@H]2c3cc(C(=O)N4CCCC4)n(CCc4ccc(OC)c(Br)c4)c3C[C@H]2CN1C(=O)c1ccccc1,0.98
12,[N-]=[N+]=NCc1ccccc1[C@@H]1OC(c2ccc(OCCCO)cc2)=N[C@]1(Cc1ccccc1N=[N+]=[N-])C(N)=O,0.12
13,C#C[C@H](O[Si](C#CCCCCCC)(C(C)C)C(C)C)c1ccccc1,-1.97
14,CC(=O)NCCCC[C@@H]1NC(=O)[C@@H]2C[C@H](C(=O)NCc3ccc(F)cc3)[C@H](c3ccc(O)cc3)N2C1=O,1.37
15,CC(C)C[C@@H]1NC(=O)[C@@H]2C[C@H](C(=O)NCCCCN(C)C)[C@H](c3ccc(O)cc3)N2C1=O,0.21
16,COCCOC(=O)N1C(=O)[C@@]2(c3cc(C#Cc4ccc(OC)cc4)ccc31)[C@H](c1ccc(O)cc1)N1[C@H](c3ccccc3)[C@H](c3ccccc3)OC(=O)[C@H]1[C@@H]2C(=O)N1CCN(c2ncccn2)CC1,-0.0267
17,CCOC(=O)C1=CC[C@@H](c2cccc(Cl)c2)N(S(=O)(=O)c2ccc(C)cc2)[C@H]1c1ccc(C#N)cc1,0.639
